Screens (PubChem)
Rows were chosen to be rich in hits. Some 1.7% of all compounds tested hit in one or more screens of this group.
KCNH2 WT inh: blocks the wildtype human KCNH2 potassium channel; U2OS, BacMam KCNH2, thallium flux FluxOr; active compounds read low; activity change, % at 1.84 µM; 340,000 tested, 0.37% active; AID 720551;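 active = maximum activity change below -70%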
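U2OS cells transduced with wild-type KCNH2 virus are loaded with FluxOr dye for 45 min, and thallium flux is measured in kinetic reads before and after stimulation buffer. Rate constants are normalized to DMSO controls.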
KCNH2 3.1 inh: blocks the human KCNH2 3.1 channel isoform. U2OS KCNH2 3.1, thallium flux FluxOr; active compounds read low. activity change, % (tested at about 1.8 µM). 340,000 tested, 0.95% active. AID 720553;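 active = maximum activity change below -70%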;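 note: thallium influx rate constant from kinetic fluorescence after stimulation buffer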
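Thallium flux read-out: FluxOr dye with Red40 quencher in HBSS/HEPES, 45 min at RT. Rate constants from kinetic reads were normalized to positive and negative DMSO controls. Cells: U2OS virally expressing the 3.1 isoform.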
RXFP1 ag: activates the human relaxin receptor RXFP1; AID 2676; HEK293T-RXFP1 cAMP TR-FRET, 30 min; response scale: percent of porcine relaxin response, buffer zero; 370,000 tested, 0.3% active; Potency, µM (highest dose often 57.5 µM), without a hit: at the highest dose activation, most hits filed as activators; Q9HBX9; active = well fitted activation curve with a large enough effect; note: potency is the fitted concentration of half-maximal effect; nearly all actives have a fitted effect of over 60% in size
Target sequence (Q9HBX9 whole entry, looked up): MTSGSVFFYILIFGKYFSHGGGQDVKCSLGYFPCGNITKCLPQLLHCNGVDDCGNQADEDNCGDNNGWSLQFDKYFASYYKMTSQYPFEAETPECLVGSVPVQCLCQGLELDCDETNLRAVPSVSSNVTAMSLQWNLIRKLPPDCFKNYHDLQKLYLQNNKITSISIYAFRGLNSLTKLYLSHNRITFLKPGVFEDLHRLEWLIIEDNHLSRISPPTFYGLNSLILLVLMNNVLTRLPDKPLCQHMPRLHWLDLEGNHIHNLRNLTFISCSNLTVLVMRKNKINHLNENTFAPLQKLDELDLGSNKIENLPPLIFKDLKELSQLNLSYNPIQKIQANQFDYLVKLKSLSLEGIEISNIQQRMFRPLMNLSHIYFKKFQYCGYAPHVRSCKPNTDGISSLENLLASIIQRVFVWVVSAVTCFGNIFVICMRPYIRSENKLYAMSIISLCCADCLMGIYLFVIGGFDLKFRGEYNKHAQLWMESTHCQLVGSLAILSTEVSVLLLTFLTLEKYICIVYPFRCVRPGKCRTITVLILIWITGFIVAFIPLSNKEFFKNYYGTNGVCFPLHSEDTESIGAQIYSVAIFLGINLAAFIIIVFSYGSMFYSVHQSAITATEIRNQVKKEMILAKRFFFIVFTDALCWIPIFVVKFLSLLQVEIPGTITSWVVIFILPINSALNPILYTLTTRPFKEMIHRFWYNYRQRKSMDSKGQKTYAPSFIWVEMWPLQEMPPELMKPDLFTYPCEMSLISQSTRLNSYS
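Agonist response is measured as cAMP accumulation in an RXFP1-transfected HEK293T line under PDE4 inhibition. Values are scaled between buffer-only and 29 nM porcine relaxin, and EC50s come from standard Hill equation fits.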
RXFP1 antag: RXFP1 (human) relaxin receptor antagonism; HEK293-RXFP1, relaxin-stimulated cAMP HTRF, 30 min; active compounds read low; activity change, negative = inhibition, % at 57.5 µM; AID 1259400; 350,000 tested, 0.59% active;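 active = activity change of -60% or lower, but not beyond a set lower limit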
pAkt inh: inhibitors of Akt phosphorylation; Neuro2A IGF-stimulated pAkt S473 HTRF, 20 min; active compounds read low; activity change, % for hits at 50 µM; 360,000 tested, 0.32% active; AID 651550; in the data active = activity change below about -80%
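Single-point screen (50 µM final compound) in Neuro2A cells stimulated 20 min with 6 nM IGF at 37 deg C. After lysis, Ser473-phosphorylated Akt read by HTRF (ex 330 nm, em 615/665 nm) as the 665/615 ratio.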
The depositor's hits bear a star; i = inactive; ? = inconclusive; · = no result shown; ! = a repeat was not active. % is set by controls: 0 for no effect and ±100 for the full control effect.

SMILES | KCNH2 WT inh | KCNH2 3.1 inh | RXFP1 ag | RXFP1 antag | pAkt inh
Cc1ccc(-c2nc(C(=O)NC3CCCCCC3)no2)cc1 | -10.4 | 0.8 | · | -61.5* | i
Cc1occc1-c1nnc(SCC(=O)N2CCOCC2)n1CCc1ccccc1 | -2.8 | -10.5 | -0.3% | -1.8 | i
CCCCn1nc2cc(C(=O)NC[C@@H]3CCCO3)ccc2c1OCC | -3.3 | 12.6 | 6.1% | · | i
COC(=O)c1ccc2nc3c(cc2c1)[C@@H]1CCN2C(=O)CCC[C@H](C3)[C@H]12 | 0.7 | 8.2 | · | · | i
CCCC1=Nc2cc(C(=O)NCCN3CCOCC3)ccc2Sc2ccccc21 | -3.0 | -2.2 | -4.1% | -99.7* | i
Oc1ccc(/C=N/Nc2nc(-c3ccc(Cl)cc3)cc(C(F)(F)F)n2)cc1 | -12.8 | -31.5 | 0.7% | -61.3* | i
CC(=O)Nc1ccc(OCC(O)Cn2ccnc2)cc1 (stereo not drawn) | 7.1 | 9.1 | 0.9% | 5.1 | i
COC(C[C@@H](O)C[C@@H](O)[C@@H](C)OCc1ccccc1)OC | 4.6 | -221.7* | · | · | i
CCCCCCC(=O)NN1CCN(C)CC1 | -256.9* | 13.0 | -0.1% | -15.6 | i
CC(=O)c1ccc(NC(=O)c2ccc3c(=O)n4c(nc3c2)CCCCC4)cc1 | -7.3 | 4.4 | -2.9% | -11.0 | i
CCOC(=O)c1cc(-c2ccccc2)n(-c2cccc(C(=O)NC(C)(C)C)c2)c1C | · | · | 0.3% | -21.0 | ·
Nc1c(S(=O)(=O)c2cccs2)c2nc3ccccc3nc2n1Cc1cccs1 | -7.2 | -30.5 | 2.6% | 2.3 | ·
Cc1ccc2sc(N3CCN(C(=O)c4ccc([N+](=O)[O-])o4)CC3)nc2c1C | -139.0* | -201.1* | 0.1% | -8.4 | i
Cc1ccc(S(=O)(=O)CNC(=S)c2ccc3ccccc3c2)cc1 | -0.2 | 3.9 | 0.0% | -5.7 | i
COc1cc(/C=C(/C#N)C(=O)c2c(C)[nH]c3ccccc23)ccc1OCC#N | 5.8 | -10.3 | 0.2% | -16.2 | i
Cc1ccc(NC(=O)c2nc(S(=O)(=O)Cc3ccc(F)cc3)ncc2Cl)cc1C | · | · | 2.0% | ? | ·
CCOC1(/N=C(\C)NS(=O)(=O)c2ccc(Cl)cc2)C(C)=CC(=O)C=C1C | 17.1 | -98.6* | -1.7% | -5.6 | i
Cc1ccc(C)c(OC(=O)CN2C(=O)c3ccccc3C2=O)c1 | -93.9* | 1.9 | -0.4% | -18.5 | i
COc1ccc(-c2noc(N3CCC(C(=O)NCCCN4CCC(C)CC4)CC3)n2)cc1 | 16.6 | 3.8 | -2.5% | -4.7 | i
CCOC(=O)C1CCN(C(=O)c2ccc3c(=O)n4nc(Nc5ccccc5)sc4nc3c2)CC1 | -2.8 | -79.5* | 10.3% | 4.2 | i
COc1ccc2[nH]c3c(=O)n(CCCC(=O)NC4CCCCC4C)c(=S)[nH]c3c2c1 (stereo not drawn) | 5.2 | 22.5 | -2.0% | -65.6* | i
CC(C)C[C@H]1CN=C(Nc2ccccc2)N1CCCC1CCCCC1 | 9.2 | -41.2 | -0.4% | · | i
CC(=O)c1ccc2c(c1)N(C)c1ccccc1S2 | -14.5 | -10.8 | 0.3% | -5.4 | i
CN1CCN(CCCN2c3ccccc3Sc3ccc(C(F)(F)F)cc32)CC1 | 31.9 | ? | 3.3% | -65.0*! | i
COc1ccc(C2C(C(=O)N3CCN(c4ccccc4F)CC3)c3ccccc3C(=O)N2C)cc1 (stereo not drawn) | -2.0 | -0.1 | -2.1% | 0.3 | -128.7%*
SMILES | KCNH2 WT inh | KCNH2 3.1 inh | RXFP1 ag | RXFP1 antag | pAkt inh
CCOc1ccccc1NC(=O)c1cc(-c2cc(OC)c(OC)c(OC)c2)nc2ccccc12 | -7.9 | -5.7 | 4.0% | 7.7 | i
O=C(O)c1cccc(COc2ccc3c(c2)CCC3)c1 | 6.4 | -112.0* | 4.3% | -2.9 | i
Cc1ccc(Nc2nc(N)nc(CN3CCN(C(=O)c4ccco4)CC3)n2)cc1Cl | -9.6 | -93.8* | 2.0% | -8.3 | i
CN1C(=O)/C(=C/c2ccc3c(c2)OCO3)N=C1c1ccccc1 | -2.4 | -122.6* | 4.5% | -6.0 | i
CCOC(=O)c1sc(NC(=O)Cn2nnc3sc4c(c3c2=O)CCCC4)nc1C | 2.0 | 18.8 | 1.7% | 1.3 | i
c1ccc(C[C@H]2CN=C(Nc3ccccc3)N2CC2CCC2)cc1 | -6.8 | -13.8 | -0.4% | · | i
